Screening data (PubChem)
Compounds with a hit are over-represented: about 2.6% of the library has one in this group of screens.
Ba/F3 V617F tox: reduced viability of JAK2V617F-dependent Ba/F3 cells, primary screen, JAK2V617F inhibitor project, cell-based, Ba/F3 EpoR-JAK2V617F, luminescence | inhibition, % at 5.6 µM | ATP luminescence | AID 1446, 2008 | 220,000 compounds, 1.1% hits;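 active means inhibition above the campaign mean plus 3 SD over all tested compounds, cut at about 24% in these data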;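 further: cytokine-independent growth of Ba/F3 cells driven by EpoR plus mutant JAK2; 0% = DMSO-treated cells and 100% = JAK inhibitor I control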
BaF3 parental: parental Ba/F3 cell viability inhibition, counter-screen for JAK2V617F inhibitor project, murine pro-B, CellTiter-Glo luminescence. CellTiter-Glo ATP luminescence. inhibition, % at 5.6 µM. 220,000 compounds, 1.1% hits;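 active means inhibition above a per-campaign cutoff, the mean inhibition of all tested compounds plus 3 SD, cut at about 27% in these data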;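 further: 0% = DMSO wells and 100% = JAK Inhibitor I control wells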
GPR7 antag: GPR7 receptor antagonists, primary screen, cell-based, fluorescence, single concentration. Neuropeptides B/W receptor type 1 (Homo sapiens), P48145. 290,000 compounds, 1.1% hits. inhibition, % at 4.4 µM. GPR7-expressing cells, fluorescence antagonist assay; in the data active means inhibition above about 16%, passing the limit was not always enough;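 further: cells stimulated with the agonist NPW; 0% = agonist with vehicle and 100% = vehicle without agonist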
Target sequence (P48145 whole entry, looked up): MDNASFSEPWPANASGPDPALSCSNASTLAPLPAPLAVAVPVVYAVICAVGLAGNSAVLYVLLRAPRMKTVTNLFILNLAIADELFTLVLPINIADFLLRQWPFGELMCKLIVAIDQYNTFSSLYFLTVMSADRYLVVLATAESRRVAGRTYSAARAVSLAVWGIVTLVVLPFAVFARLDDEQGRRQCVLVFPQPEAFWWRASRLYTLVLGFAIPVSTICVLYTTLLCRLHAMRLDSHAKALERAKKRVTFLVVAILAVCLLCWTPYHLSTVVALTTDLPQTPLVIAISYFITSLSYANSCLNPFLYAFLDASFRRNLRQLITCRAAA
FID counter: compounds displacing fluorescent DNA intercalator, primary screen, artefact control for HCV NS3 helicase inhibitor project, biochemical, FID fluorescence; DNA fluorescent intercalator displacement; inhibition, % at 7.9 µM; 290,000 compounds, 0.17% hits; AID 1845, 2009; in the data active means inhibition above about 37%;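 further: 0% = vehicle and 100% = reference compound; higher means more ethidium bromide displaced from hairpin DNA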
KLF5 inh: KLF5 expression inhibitors, primary screen, DLD-1 cells, luminescence. DLD-1 KLF5 promoter-luciferase reporter. inhibition, % at 5 µM. 290,000 compounds, 0.23% hits. AID 1700, 2009;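 active means inhibition above a per-plate limit of that plate's mean compound inhibition plus 3 SD, cut at about 60% in these data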;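 further: 0% = DMSO wells and 100% = LY294002 at 200 µM; higher means less KLF5 promoter-driven luciferase light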
IEC-6 cytotox: cytotoxicity in IEC-6 intestinal epithelial cells, primary screen, cytotoxicity control for KLF5 inhibitor project, cell-based, luminescence | AID 1825, 2009 | inhibition, % at 5 µM | IEC-6 cytotoxicity, luminescence viability | 290,000 compounds, 0.78% hits; in the data active means inhibition above about 22%;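 further: 0% = plate median of test compound wells and 100% = cytotoxic reference compound wells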
* = called active by the depositor; . = no result shown.

SMILES | Ba/F3 V617F tox | BaF3 parental | GPR7 antag | FID counter | KLF5 inh | IEC-6 cytotox
O=C(Nc1cc(=O)[nH]c(=O)[nH]1)c1cccc(Br)c1 | 12 | 37* | 6 | -9 | 8 | 11
O=C(NCc1cccnc1)c1cccc(NC(=O)c2ccco2)c1 | 3 | 7 | 8 | -3 | 22 | 2
Cc1cc(-c2ccc(C)c(S(=O)(=O)NCC3CCN(Cc4ccccc4F)CC3)c2)on1 | . | . | -9 | 20 | -11 | 0
COc1ccc(-n2c(SC(C)C(=O)Nc3ncc(Cl)cc3Cl)nc3ccccc32)cc1 (configuration not stated) | 69* | 62* | 3 | -20 | 42 | 66*
O=c1[nH]c(=O)n(-c2ccccc2)c2c1C(C(F)(F)F)(C(F)(F)F)N=C(C1CCCCC1)N2 | 4 | 40* | -2 | -8 | -14 | 4
c1ccc(C[n+]2cccc3c4ccccc4ccc32)cc1 | 97* | 79* | -11 | 8 | 6 | 3
O=C1C(Nc2cccc(O)c2)=C(N2CCCCC2)C(=O)c2ccccc21 | 87* | 99* | -7 | 5 | -34 | -4
CC1CCCCC1NS(=O)(=O)c1ccc(S(=O)(=O)NCc2ccncc2)cc1 (configuration not stated) | 42* | 47* | 17 | -13 | -36 | 12
Cc1ccc(C)c(NS(=O)(=O)c2cc(C(N)=O)ccc2C)c1 | -5 | 1 | 14* | 2 | -4 | 1
C=CCN(CC=C)c1cnn(-c2nc3ccccc3[nH]2)c(=O)c1Cl | 0 | 5 | 7 | -8 | -139 | 0
COc1cc(/C=C2\SC(=S)N(CCC(=O)NC3CCCC3)C2=O)cc(OC)c1OC | . | . | -7 | -30 | -20 | 4
O=C(NCCc1ccccc1)C1CCC(=O)N(CCCN2CCCC2=O)C1 (configuration not stated) | . | . | -5 | -4 | -17 | -1
Oc1c(CN2CCCCC2)cc(COCc2ccccc2)c2cccnc12 | 89* | 99* | 7 | -5 | 48 | 2
CCOC(=O)c1cnc2c(ccc3ccccc32)c1NCCCN(C)C | . | . | -1 | 81* | -55 | 0
CC(C)CN(CC(C)C)CC(O)COc1ccccc1Br (configuration not stated) | -4 | 1 | -6 | 6 | -21 | -1
COCCNc1nc2c(c(=O)n(C)c(=O)n2C)n1Cc1cccc(C(F)(F)F)c1 | 59* | 60* | -2 | -24 | -59 | -6
Cc1ccc2nc(CSc3nnc4ccccn34)cc(=O)n2c1 | -7 | -1 | 17* | 2 | -30 | -2
Cc1noc(C)c1COc1cccc(C(=O)Oc2ccc3c(c2)OCO3)c1 | -3 | 1 | 18* | -27 | 1 | 0
Nn1c(-c2ccccc2Cl)nnc1-c1ccccc1Cl | 1 | -1 | -10 | 3 | -7 | 0
N#CCc1ccc(NC(=O)/C=C/c2ccc([N+](=O)[O-])o2)cc1 | 94* | 83* | -1 | -5 | -16 | 6
CC(=O)c1ccc(NC(=O)c2cc3nc4c(c(C(F)(F)F)n3n2)CCCC4)cc1 | -1 | 1 | 3 | -8 | -53 | -5
COc1ccc(CN2CCCC(N3CCN(c4cccc(Cl)c4)CC3)C2)cc1OC (configuration not stated) | . | . | 15 | 2 | -34 | 2
Cn1cc(CNCc2ccc(OC(F)(F)F)cc2)c(-c2ccc3c(c2)OCCO3)n1 | 47* | 40* | 8 | 20 | -14 | 14
CC1(C)Cc2c(sc(NC(=O)c3ccc(C(=O)c4ccccc4)cc3)c2C#N)C(C)(C)N1 | . | . | 7 | 38* | -11 | 8
CC(=O)c1c(COC(=O)c2ccc(C)cc2)nc2ccccc2[n+]1[O-] | -3 | 51* | -4 | -5 | -21 | 0
SMILES | Ba/F3 V617F tox | BaF3 parental | GPR7 antag | FID counter | KLF5 inh | IEC-6 cytotox
COc1ccc(NC(=O)C2CCN(S(=O)(=O)c3ccc(N4CCCC4=O)cc3)CC2)cc1OC | . | . | -3 | -32 | -2 | 7
O=C(C1CCN(S(=O)(=O)N2CCC3(CC2)OCCO3)CC1)N1CCN(Cc2ccccc2)CC1 | 1 | 4 | 21* | -24 | -8 | 3
O=C(Nc1ccc(F)cc1)c1nn(-c2ccccc2)c(=O)cc1Cl | -3 | -4 | 46* | -7 | 5 | 15
CCn1c(CNS(=O)(=O)c2ccc(Br)cc2)nnc1SC | . | . | -12 | -10 | -11 | 7
CCOCCCNC(=O)CN1C(=O)/C(=C/c2ccccc2C)Sc2ccccc21 | 1 | 7 | -7 | -32 | -27 | -5
Nc1c(C(=O)NCc2ccco2)sc2nc(N3CCOCC3)c3c(c12)CCCC3 | -5 | 4 | -16 | -21 | 9 | -8
CCOC(=O)C1CCCN(c2c(NCCN(C)Cc3ccccc3)c(=O)c2=O)C1 (configuration not stated) | -5 | 2 | -3 | 9 | -42 | 0
Cc1[nH]c2ccccc2c1C(=O)CN1C(=O)NC(C)(c2ccc(Cl)cc2Cl)C1=O (configuration not stated) | -10 | 2 | 62* | 3 | -8 | 7
CCC(C)(C(=O)NC1CCCCC1)N(Cc1ccco1)C(=O)c1cnccn1 (configuration not stated) | -4 | 5 | 16* | -8 | -11 | -2
Cc1cc(C)c(Nc2cc(S(=O)(=O)O)c(N)c3c2C(=O)c2ccccc2C3=O)c(C)c1 | 3 | 8 | -2 | 44* | 4 | 6
CCc1ccc(/C=C/c2c[nH]c3ccccc23)[n+](CC)c1 | 94* | 79* | 2 | 1 | -9 | -3
COc1cc2c(cc1OC)C(C)N(C(=O)c1nccnc1C(=O)O)CC2 (configuration not stated) | -3 | -2 | -14 | 4 | -6 | -3
CC1(C)CC(=O)C2=C(C1)N(CC1CCCO1)C(=O)NC2(C(F)(F)F)C(F)(F)F (configuration not stated) | -2 | 38* | -11 | -1 | -14 | -2
C=C(C)Cn1c(=S)[nH]c2ccccc2c1=O | 2 | 8 | -8 | -15 | -5 | 3
CCCN(CCC)CCNC(=O)C1CCN(Cc2nc(-c3ccc(Cl)cc3)oc2C)CC1 | 7 | 19 | -5 | 36 | 3 | 57*
Cc1ccc(CN(C)C(=O)c2cc(COc3ccc(F)cc3Cl)on2)o1 | -4 | 0 | 0 | -20 | -23 | -6
CC(=O)NC(=S)c1c(N)n(Cc2ccccc2)c(=O)n(C)c1=O | 7 | 15 | 21* | 1 | -14 | 4
CN1CCC(C(=O)N2CCCC(C(=O)c3ccc4c5c(cccc35)CC4)C2)CC1 (configuration not stated) | 5 | 4 | 0 | 17 | -9 | 7
CCCCN(CC)CCCNC(=S)Nc1ccc2nc(N3CCN(CC)CC3)cc(C)c2c1 | 9 | 14 | -15 | 52* | -2 | 4
CC1(C)N=C(N)NC(Nc2ccccc2)=N1 | 94* | 98* | -1 | -2 | 5 | 5
Cc1cccc(C)c1NC1=NC2(CCCCC2)N=C(N)N1 | -5 | 76* | -8 | 0 | -17 | -2
O=Cc1c(NCc2ccccc2F)c2ccccc2[nH]c1=O | . | . | -10 | -10 | -4 | 2
COC(=O)c1ccc(CSc2nnc(NC(C)C)s2)o1 | -4 | 1 | -4 | 1 | -18 | 0
Cc1cccc(/C=C2\CS/C(=C\c3cccc(C)c3)C2=O)c1 | 0 | 5 | 2 | -6 | -15 | -4
